Our source for the inhibition values is PubChem BioAssay.

SMILES strings stand for the structures. Active and inactive are the calls of the source. The rule behind the calls is not given here.

Pantothenate synthetase (Mycobacterium tuberculosis (strain ATCC 25618 / H37Rv)), sequence (P9WIL5 whole entry, looked up): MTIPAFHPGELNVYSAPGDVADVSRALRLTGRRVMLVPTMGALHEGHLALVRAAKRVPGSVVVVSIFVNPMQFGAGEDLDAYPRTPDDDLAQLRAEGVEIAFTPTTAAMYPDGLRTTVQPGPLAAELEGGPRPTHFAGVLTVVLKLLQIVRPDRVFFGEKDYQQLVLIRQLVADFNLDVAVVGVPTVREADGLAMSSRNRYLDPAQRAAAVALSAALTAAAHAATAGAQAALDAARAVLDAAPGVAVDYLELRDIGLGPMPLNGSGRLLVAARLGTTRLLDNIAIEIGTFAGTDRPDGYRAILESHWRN

This experiment concerns the target Pantothenate synthetase (Mycobacterium tuberculosis (strain ATCC 25618 / H37Rv)) (UniProt P9WIL5). The experiment is described as follows: Recombinant Mtb pantothenate synthetase (PanC) inhibitors, coupled enzyme, confirmatory (AID 375).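 Note: 0% = full reaction with vehicle and 100% = no enzyme background.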 Particulars: coupled enzyme assay; at 10 µM, active compounds read high.
As to `CC(CCc1ccccc1)NCC(O)c1ccc(O)c(C(N)=O)c1` (stereo not given), the inhibition is 2% (inactive).
Then `CCOC(=O)C(C)Sc1nnc(Cc2cc(=O)[nH]c(=O)[nH]2)n1-c1ccc(Cl)cc1` (stereo not given), with 0% (inactive).
Turning to `CN(C)C(=O)CSc1nnc2sc3ccccc3n12`, the inhibition is 0% (inactive).
As to `CCOC(=O)c1cc2c(=O)n3ccccc3nc2n(CC2CCCO2)c1=NC(C)=O` (stereo not given), the inhibition is 4% (inactive).
With `C=CCN1C(=O)/C(=C2/Sc3ccccc3N2C)SC1=Nc1c(C)n[nH]c1C`, the inhibition was 1% (inactive).
On to `COC(=O)c1ccc(C2NC(C(=O)O)CS2)cc1` (stereo not given), for which the inhibition is 0% (inactive).
`COc1cc(Cn2c(-c3nonc3N)nc3ccccc32)ccc1C`: the inhibition is 0% (inactive).
Take `O=C1CCc2nc3sc4c(c3c(=O)n2N1)CCCC4`: the inhibition is 0% (inactive).
For `NCCN1CCN(CCN)CC1`, the inhibition is 0% (inactive).
Then `CCOC(=O)c1c(C)[nH]c(C(=O)Cn2c(=O)c3c(ncn3CC)n(Cc3ccccc3)c2=O)c1C`, with 3% (inactive); and `COc1cc(C2=NOC(C(=O)NCc3ccc(F)cc3)C2)cc(OC)c1OC` (stereo not given), with 0% (inactive).
In the case of `COc1ccc2c(c1)c1c(n2C(C)=O)C(OC(C)=O)=NCC1`, the inhibition was 0% (inactive).
Then `COc1ccc2nc(NC(=O)c3ccoc3C)sc2c1`, with 0% (inactive); and `Cn1nnnc1SCC(=O)Nc1ccccc1-c1ccccc1`, with 2% (inactive); and `CN(C)c1ccc(O)c2c1CC1CC3[C@@H](N(C)C)C(=O)C(C(N)=O)=C(O)[C@]3(O)C(=O)C1=C2O` (stereo not given in full), with 0% (inactive).
For the compound `CC(C)CN1C(=O)c2ccc(C(=O)Nc3nccs3)cc2C1=O`, the inhibition is 0% (inactive).
In the case of `CC(NC(=O)Cc1cccs1)c1ccc2c(c1)OCO2` (stereo not given), the inhibition was 0% (inactive).
Turning to `CCCc1[nH]nc2c1C(c1cccc(OC(=O)c3ccco3)c1)C(C#N)=C(N)O2` (stereo not given), the inhibition is 1% (inactive).
As to `COC(=O)c1ccccc1NC(=O)COc1ccc(S(=O)(=O)N2CCCC2)cc1C`, the inhibition was 0% (inactive).
On to `CC1Oc2ccccc2N(CC(=O)NCc2cccs2)C1=O` (stereo not given), for which the inhibition is 0% (inactive).
Then `CC(C)C(=O)N1CCN(c2nc(-c3ccccc3)c3c(c2C#N)CCCC3)CC1`, with 0% (inactive); and `O=C(CC1CCCCC1)NCc1ccccn1`, with 0% (inactive).
For `COc1ccc(-c2ccc(=O)n(Cc3cc(=O)n4ccccc4n3)n2)cc1`, the inhibition is 0% (inactive).
Consider `C=CCn1c(-c2ccc(OC)cc2)nc2ccccc21`, for which the inhibition is 0% (inactive).
On to `O=C1CC(c2cccc(Cl)c2)CC(O)=C1C=NCCCO` (stereo not given), for which the inhibition is 9% (inactive).
`C=C1[C@@H](C)C2[C@H](Cc3ccccc3)NC(=O)[C@]23OC(=O)CC[C@H](O)CCC[C@H](C)C/C=C/[C@H]3[C@@H]1O` (stereo not given in full): the inhibition was 0% (inactive).
Take `COc1ccc(CNc2nc3nc(C)c(Cl)c(C)n3n2)cc1OC`: the inhibition is 6% (inactive).
Take `CC(C)(C)n1ncc2c(=O)n(CC(=O)NCc3ccccc3)cnc21`: the inhibition was 0% (inactive).
For the compound `Cc1c(NC(=O)C(C)OC(=O)C(NC(=O)c2ccco2)C(C)C)c(=O)n(-c2ccccc2)n1C` (stereo not given), the inhibition is 8% (inactive).
As for `O=C1N2c3ccccc3CCc3cccc(c32)C1(O)C(F)(F)F` (stereo not given), the inhibition is 0% (inactive).
Regarding `O=C1C2CC=C(Cl)CC2C(=O)N1c1ncn[nH]1` (stereo not given), the inhibition was 0% (inactive).
On to `CCc1nnc(NC(=O)c2ccc(S(=O)(=O)NC3CCCCC3)cc2)s1`, for which the inhibition was 0% (inactive).
As for `O=C(CCn1c(=O)sc2ccccc21)Nc1nccs1`, the inhibition is 0% (inactive).
On to `CC(=O)OC(C)C[N+](C)(C)C` (stereo not given), for which the inhibition was 3% (inactive).
`CC(=O)Nc1ccccc1O`: the inhibition was 9% (inactive).
Then `Cn1c2c(c(=O)[nH]c1=O)C(NC(=O)c1ccco1)(C(F)(F)F)C(=O)N2` (stereo not given), with 0% (inactive); and `CCC(C)(C)n1nnnc1C(c1ccc(OC)c(OC)c1)N1CCN(c2ccc(F)cc2)CC1` (stereo not given), with 0% (inactive).
For `COc1ccccc1NC(=O)C(O)C(O)C(=O)Nc1ccccc1OC` (stereo not given), the inhibition was 3% (inactive).
In the case of `CN(C)C(=O)CN(C)S(=O)(=O)c1ccc(Cl)cc1`, the inhibition is 0% (inactive).
Then `CCOC(=O)Cn1nnnc1C(C(C)C)N(Cc1cc2c(C)cc(C)cc2[nH]c1=O)C1CCCC1` (stereo not given), with 0% (inactive).
